# Measurements taken from the supplement of paper PMC13380429.
# Test system: Vero E6 infected with SARS-CoV-2
# Assay: SARS-CoV-2 infection rate relative to infected DMSO; higher = more infection, active = 60 or less
# Settings: 24 h
row,SMILES,SARS-CoV-2 infection rate
1,C=CC(=O)Nc1cccc(C)c1Nc1ncc2cc(-c3c(Cl)c(OC)cc(OC)c3Cl)ccc2n1 (10 µM),67% (inactive)
2,Nc1nccc(-c2c(-c3ccc(F)cc3)ncn2C2CCCCC2)n1 (0.833333 µM),103% (inactive)
3,O=C(O)CCCCC(CCSCc1ccccc1)SCc1ccccc1 (stereo not given) (10 µM),104% (inactive)
4,FC(F)(F)C(F)(F)C(F)(F)N(C(F)(F)C(F)(F)C(F)(F)F)C(F)(F)C(F)(F)C(F)(F)F [perfluamine] (10 µM),92.5% (inactive)
5,CNC(=O)[C@@H](NC(=O)[C@H](CC(C)C)[C@H](O)C(=O)NO)C(C)(C)C [marimastat] (10 µM),118% (inactive)
6,N[C@@H](Cc1cc(CP(=O)(O)O)cc(-c2ccccc2Cl)c1)C(=O)O (10 µM),97.5% (inactive)
7,Cn1c(NCCN(CCO)CCCc2ccc([N+](=O)[O-])cc2)cc(=O)n(C)c1=O [nifekalant] (10 µM),120% (inactive)
8,Nc1ncnc(Nc2ccc(Cl)cc2)n1 [chlorazanil] (10 µM),106% (inactive)
9,Cc1cc(-c2nc(-c3ccc(OC(F)(F)F)cc3)no2)nn1Cc1ccnc(N2CCN(C3CC3)CC2)c1 (10 µM),98.5% (inactive)
10,CN1CCN(c2ccc(Nc3ncc4cc(C#N)c(=O)n(C5CCCC5)c4n3)cc2)CC1 (0.833333 µM),104% (inactive)
11,C/C=C1\NC(=O)[C@H]2CSSCC/C=C/[C@H](CC(=O)N[C@H](C(C)C)C(=O)N2)OC(=O)[C@H](C(C)C)NC1=O [romidepsin] (10 µM),114% (inactive)
12,CCOCOC[C@H](C[C@H](C)C(=O)NO)NC(=O)c1ccc(Oc2ccccc2)cc1 (10 µM),98.5% (inactive)
13,CCC(=O)NC[C@@H]1C[C@H]1c1cccc2c1CCO2 [tasimelteon] (10 µM),98.5% (inactive)
14,Oc1cc(O)c2c(c1)O[C@H](c1ccc(O)c(O)c1)[C@H](O)[C@H]2c1c(O)cc(O)c2c1O[C@H](c1ccc(O)c(O)c1)[C@H](O)C2 [procyanidin-B-2] (10 µM),106% (inactive)
15,Nc1ccc2ncnc(NCCc3ccc(Oc4ccccc4)cc3)c2c1 (10 µM),102% (inactive)
16,CN1C2C=C(c3sccc3Br)CC1CC2 (stereo not given) (10 µM),69.5% (inactive)
17,COc1cccc(/C=N/N=C/c2cccc(OC)c2)c1 (10 µM),92% (inactive)
18,O=C(O)c1ccccc1Nc1cccc(OCc2ccc3ccccc3n2)c1 (10 µM),95.5% (inactive)
19,C[C@@H](Nc1cc(F)cc(F)c1)c1cc(C(=O)N(C)C)cc2c(=O)cc(N3CCOCC3)oc12 (10 µM),122% (inactive)
20,CN[C@@H]1[C@@H](O[C@H]2O[C@H](CO)[C@@H](N)[C@H](O)[C@H]2O)O[C@H]2C[C@@H](N)[C@@H](O[C@H]3[C@H](O)[C@@H](O)[C@H](N)C[C@@H]3N)O[C@@H]2[C@@H]1O [apramycin] (10 µM),98% (inactive)

row,SMILES,SARS-CoV-2 infection rate
1,O=C(NCc1ccc2c(c1)OCO2)c1c(Cl)cccc1Cl [alda-1] (10 µM),104% (inactive)
2,CCn1c(=O)c(-c2ccc(Cl)cc2Cl)cc2cnc(Nc3ccc(N4CCNCC4)c(F)c3)nc21 (0.833333 µM),106% (inactive)
3,CCCc1c(OCCCCc2nnn[nH]2)ccc(C(C)=O)c1O [tomelukast] (10 µM),110% (inactive)
4,CC(=O)[C@H]1CC[C@H]2[C@@H]3CC[C@H]4C[C@](C)(O)CC[C@]4(C)[C@H]3CC[C@]12C [ganaxolone] (10 µM),104% (inactive)
5,Cc1c(C(=O)NN2CCOCC2)nn(-c2ccc(Cl)cc2Cl)c1-c1ccc(I)cc1 (10 µM),87.5% (inactive)
6,CCCCCCCCCCCCCCCCCCCCCC(=O)O (10 µM),108% (inactive)
7,COc1ncc2cc(C(=O)Nc3cc(C(=O)NCc4cccc(Cl)c4)ccc3Cl)c(=O)[nH]c2n1 (10 µM),110% (inactive)
8,CC(=O)NCC(=O)N1[C@@H]2CC[C@H]1c1ccc(Nc3ncc(C(F)(F)F)c(NC4CCC4)n3)cc12 (0.833333 µM),124% (inactive)
9,CCN1CCCC1CNC(=O)c1cc(S(=O)(=O)CC)c(N)cc1OC (stereo not given) [amisulpride] (10 µM),105% (inactive)
10,Oc1cc(CNC(=S)/C=C/c2cc(O)c(O)c(Br)c2)cc(O)c1O (0.833333 µM),104% (inactive)
11,CC(C)n1cnc2c(C(=O)N[C@H]3CN4CCC3CC4)cc(Cl)cc21 (10 µM),85% (inactive)
12,C=C(C)[C@@H]1CC[C@]2(C(=O)O)CC[C@]3(C)[C@H](CC[C@@H]4[C@@]5(C)CC[C@H](OC(=O)CC(C)(C)C(=O)O)C(C)(C)[C@@H]5CC[C@]43C)[C@@H]12 [bevirimat-dimeglumine] (10 µM),113% (inactive)
13,CO[C@H]1C[C@H](O[C@H]2[C@H](C)O[C@@H](O[C@@H]3/C(C)=C/C[C@@H]4C[C@@H](C[C@]5(C=C[C@H](C)[C@@H](C6CCCCC6)O5)O4)OC(=O)[C@@H]4C=C(C)[C@@H](O)[C@H]5OC/C(=C\C=C\[C@@H]3C)[C@]54O)C[C@@H]2OC)O[C@@H](C)[C@@H]1O [doramectin] (0.833333 µM),104% (inactive)
14,COc1c(N2CCNC(C)C2)c(F)cc2c(=O)c(C(=O)O)cn(C3CC3)c12 (stereo not given) [gatifloxacin] (10 µM),104% (inactive)
15,CN1C[C@@H](NS(=O)(=O)N(C)C)C[C@@H]2c3cccc4c3c(cn4C)C[C@H]21 [mesulergine] (10 µM),93.5% (inactive)
16,CCCCCC(O)CCCC(=O)O (stereo not given) (10 µM),103% (inactive)
17,CNC(=N)NC(=O)Nc1c(C)cccc1C [lidamidine] (10 µM),118% (inactive)
18,COC(=O)C1=CO[C@@H](O[C@@H]2O[C@H](CO)[C@@H](O)[C@H](O)[C@H]2O)[C@@H]2C(CO)=CC[C@H]12 [geniposide] (10 µM),116% (inactive)
19,CSc1ccc2c(c1)[C@H](N1CCN(C)CC1)Cc1ccccc1S2 (racemic) [metitepine] (0.833333 µM),112% (inactive)
20,Oc1ccc(OCc2ccccc2)cc1 [monobenzone] (10 µM),119% (inactive)
